Source: publication PMC12548414
The whole screen tested about 1,600 compounds, of which about 20 (1%) showed an effect of 50% or more. The sample as a whole holds a higher share of strong results than the screen did.

These compounds were tested on T1, E. coli pLC1021 (luc-trpAt trans-translation reporter). Details: reporter signal, KKL-35 = 100%; rise means trans-translation inhibition; 2 h, 20 µM.
T1 construct: pLC1021 luc-trpAt reporter strain
Design: species or system Escherichia coli pLC1021; luc-trpAt non-stop luciferase reporter; luminescence rises when trans-translation is inhibited; normalized to KKL-35 and DMSO
Procedure, shortened: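 Luminescence (560 nm, 10 min after Bright-Glo) reports luciferase that escapes trans-translation tagging, measured after 2 h room-temperature treatment with 20 µM compound. Each plate was scaled between DMSO (negative) and 20 µM KKL-35 (positive) controls. Compounds scoring one standard deviation above the median counted as positive; at least two biological repeats.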

SMILES | % activation
COCc1nnc(NC(=O)c2nnn(-c3ccccc3F)c2C)s1 [KKL-0547] | 0%
c1cn(CCCNc2nncc(-c3ccc(C4CCCCC4)cc3)n2)cn1 [KKL-1171] | 8%
O=C(C=Cc1cccs1)N1CCN(Cc2ccc(Br)s2)CC1 [KKL-1861] | 0%
CN(CC1Cc2ccccc2CN1C)C(=O)c1cc(COc2cncc(Cl)c2)on1 (stereo not drawn) [KKL-1186] | 0%
Cc1ccc(-n2cc(CNCCCn3ccnc3)c(-c3cccc(C)c3)n2)cc1 [KKL-0662] | 0%
c1ccc(-c2nn(-c3ccccc3)cc2CNC2CCCc3c2cnn3-c2ccccn2)cc1 (stereo not drawn) [KKL-1169] | 0%
CSc1nccc(N2CCCC(CCC(=O)NCc3ccc(F)c(F)c3)C2)n1 (stereo not drawn) [KKL-0346] | 0%
COC(=O)[C@@H]1Cc2c([nH]c3ccccc23)[C@H]2C[C@@H](NC(C)C)C[C@@H](c3cccc(Cl)c3)N21 [KKL-1594] | 1%
O=[N+]([O-])c1cccc(NC(S)=Nc2ccc(Cl)c(C(F)(F)F)c2)c1 [KKL-1319] | 0%
Cc1cc(C)nc(/N=C(\N)Nc2cc(Cl)ccc2Oc2ccccc2)n1 [KKL-0289] | 0%
Cc1ccc2[nH]c(C3CCCNC3)c(-c3ccncc3)c2c1 (stereo not drawn) [KKL-1820] | 14%
NC1CCc2nc(-c3ccncc3)nc(Nc3cccc(C(F)(F)F)c3)c2C1 (stereo not drawn) [KKL-0541] | 802%
CCc1ccc(C2CC(C(F)(F)F)n3ncc(C(=O)NCc4cccs4)c3N2)cc1 (stereo not drawn) [KKL-1779] | 0%
O=C(Oc1c(Cl)cc(Cl)c2cccnc12)c1ccc([N+](=O)[O-])cc1 [KKL-0754] | 96%
NC1CCc2nc(-c3cccnc3)nc(Nc3ccc(C(F)(F)F)cc3)c2C1 (stereo not drawn) [KKL-0526] | 137%
O=C(c1cnn(C(=O)c2ccco2)c1)c1cc(F)ccc1O [KKL-1685] | 3%
CN(Cc1ccc(Cl)cc1)C(=O)CCc1nc2ccccc2oc1=O [KKL-1749] | 0%
CCN1CCN(c2cc3c(cc2F)c(=O)c(C(=O)O)cn3C2CC2)CC1 [KKL-0903] | 6%
O=C(Oc1cccc2cccnc12)C(Cc1ccccc1)N1C(=O)C2C3CCC(C3)C2C1=O (stereo not drawn) [KKL-1364] | 9%
CCOC(=O)CSc1nc(C#N)c(SCC(=O)OCC)s1 [KKL-0955] | 12%
Cc1ccc(NCCC(=O)c2ccc([N+](=O)[O-])cc2)cc1C [KKL-0401] | 14%
Cn1cc(CCNC(=O)Nc2ccc(N3CCCCC3)nc2)cn1 [KKL-1828] | 0%
Cc1cc([N+](=O)[O-])ccc1NC(=O)CN1C2CCC1CC(NC(=O)NC13CC4CC(CC(C4)C1)C3)C2 (stereo not drawn) [KKL-1619] | 0%
Cc1ccccc1CN1CC[C@@H]2[C@H](C1)[C@@H](c1ccc(F)cc1)CN2C(=O)C(C)C [KKL-1218] | 2%
Cc1nc(C2CCNCC2)ncc1-c1nc(N2CCCCCC2)ncc1-c1ccc(F)cc1 [KKL-0335] | 0%
CC(C)c1ccc(OCC(=O)NNC(=S)NC(=O)c2ccco2)c(Br)c1 [KKL-0743] | 24%
Cc1ccc(-c2csc(-c3ccncc3)n2)cc1C [KKL-0956] | 0%

SMILES | % activation
CCOc1ccc2nc(NC(=O)c3ccccn3)sc2c1 [KKL-0810] | 0%
CCCc1ccc2oc(C(=O)NCCc3ccc(O)cc3)c(C)c2c1 [KKL-1185] | 2%
CCCN=C1C(=O)c2ccccc2C(O)=C1N(C(C)=O)c1cccc(F)c1 [KKL-0978] | 0%
Fc1cccc(Oc2cc(C3CCCNC3)nc(-c3ccncc3)n2)c1 (stereo not drawn) [KKL-1670] | 3%
CCOC(=O)COc1ccc(S(=O)(=O)Nc2c(C)cccc2CC)cc1 [KKL-1460] | 0%
Cc1c(C(=O)NC(=S)Nc2ccc(Oc3ccc(Cl)cc3)cc2)cccc1[N+](=O)[O-] [KKL-0735] | 17%
COc1ccc(Nc2nc(NC3CCNC3)nc3cc[nH]c(=O)c23)cc1CC(=O)c1ccccc1 (stereo not drawn) [KKL-1883] | 335%
COc1ccccc1CN1CCCCC1C(=O)Nc1ccc(-n2cccn2)cc1 (stereo not drawn) [KKL-0494] | 3%
COc1ccc(O)c(CN2CCCC(N3CCN(c4cccc(C(F)(F)F)c4)CC3)C2)c1 (stereo not drawn) [KKL-0660] | 1%
Cc1cc(Cl)ccc1NC(=O)CCc1ccc(S(=O)(=O)NC(C)C)cc1 [KKL-1581] | 0%
CC(C)(C)c1ccc(C(=O)NC(=S)Nc2ccc(C(=O)O)cc2)cc1 [KKL-1314] | 0%
COc1ccccc1C(=O)NNC(=S)NC(=O)c1ccc(-c2ccccc2)cc1 [KKL-0561] | 11%
COc1cc2cc(-c3nc4ccccc4[nH]3)c(N)nc2cc1OC [KKL-0395] | 22%
c1ccc(-c2nc3c(c(N4CCN(Cc5cc6ccccc6[nH]5)CC4)n2)CCC3)cc1 [KKL-0483] | 0%
COC(=O)C(CCSC)NC(=O)c1cc(COc2ccc(F)cc2Cl)on1 (stereo not drawn) [KKL-0497] | 9%
O=[N+]([O-])c1cc(O)c2ncccc2c1 [KKL-0003] | 46%
CC(=O)NC(=S)NNC(=O)c1ccc(C)c(Br)c1 [KKL-0065] | 186%
CCn1ccnc1CN(C)Cc1cn(-c2ccc(C)cc2)nc1-c1ccc(F)cc1 [KKL-0657] | 0%
CC(C)(C)c1ccc(C(=O)NC(=S)N2CCCC2)cc1 [KKL-1436] | 12%
O=C(Nc1ccc(Oc2cccnc2)cc1)C1Oc2ccccc2O1 [KKL-0696] | 0%
O=C(CNCCN1CCOCC1)Nc1sc2c(c1C(=O)Nc1ccccc1)CCC2 [KKL-1074] | 2%
CCCCCCn1c(=O)c(C(=O)Nc2nc(CC(=O)OCC)cs2)c(O)c2ccccc21 [KKL-0986] | 0%
c1ccc(CCNc2ccnc3cc4ccccc4cc23)cc1 [KKL-1051] | 0%
Cc1oc2ccccc2c1CN(CCCn1ccnc1)Cc1cccc(F)c1 [KKL-0544] | 0%
CCCC(=O)NC(=S)Nc1ccc(N2CCN(C(=O)c3cccs3)CC2)c(Cl)c1 [KKL-0912] | 0%
Cc1ccc(CN(CCCn2ccnc2)Cc2cccc(Cl)c2Cl)o1 [KKL-1195] | 17%
Cc1ccc(C2(O)CCN(CCNC(=O)c3oc4ccccc4c3C)CC2)cc1 [KKL-0340] | 1%
